The target of the assay is Nonstructural protein 3 (Zika virus) (UniProt A0A024AXB9).

Experimental findings from ChEMBL document CHEMBL5606458, “ASAP - ZIKV NS2B-NS3 protease fluorescence single point” (2024) are described below.

Molecules are shown by their SMILES. The campaign covered roughly 2,700 compounds. About 160 (5.9%) showed an effect of 50% or more. The list comes from a sample in which strong results are over-represented; it also holds similar structures and randomly drawn compounds.

Chain of Nonstructural protein 3 (Zika virus) (A0A024AXB9 as listed by the source): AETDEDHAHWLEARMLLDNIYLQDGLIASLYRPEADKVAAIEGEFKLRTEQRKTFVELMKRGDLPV

For `CCOc1cc(COc2cccnc2F)nc(N2CCNCC2)n1`, the inhibition was found to be 4.13% (PRVABC59, Concentration 49.5 uM, Number of replicates 2.0, Standard deviation 1.6064643888068098 %); 12.5% (PRVABC59, Concentration 99.01 uM, Number of replicates 2.0, Standard deviation 0.9927585642556782 %); 31.7% (PRVABC59, Concentration 198.0 uM, Number of replicates 2.0, Standard deviation 0.42007662758371656 %).

In turn, `O=C(Cn1ccc2cccnc21)N1CC[C@H](c2c[nH]c3ccccc23)C1` yielded an inhibition (PRVABC59, Concentration 49.5 uM, Number of replicates 2.0, Standard deviation 2.6403237167933415 %) of 8.06%; an inhibition (PRVABC59, Concentration 99.01 uM, Number of replicates 2.0, Standard deviation 2.1942883394495833 %) of 14.3%; an inhibition (PRVABC59, Concentration 198.0 uM, Number of replicates 2.0, Standard deviation 1.481657960884592 %) of 24.1%.

Consider `N[C@H]1CC[C@H](NC(=O)[C@@H](NC(=O)OCc2ccccc2)c2ccc(OCc3ccccc3)cc2)C1`, for which the inhibition was found to be 15.2% (PRVABC59, Concentration 49.5 uM, Number of replicates 2.0, Standard deviation 1.2628524282528915 %); 7.84% (PRVABC59, Concentration 49.5 uM, Number of replicates 2.0, Standard deviation 5.748962140815482 %); 52.6% (PRVABC59, Concentration 99.01 uM, Number of replicates 2.0, Standard deviation 1.1046736199175657 %); 46.8% (PRVABC59, Concentration 99.01 uM, Number of replicates 2.0, Standard deviation 4.807656617809298 %); 80.8% (PRVABC59, Concentration 198.0 uM, Number of replicates 2.0, Standard deviation 0.1296531469135765 %); 83.4% (PRVABC59, Concentration 198.0 uM, Number of replicates 2.0, Standard deviation 1.4858618561424626 %).

As for `O=C(N[C@@H](C(=O)NC1CCNCC1)c1ccc(OCc2ccccc2)cc1)OCc1ccccc1`, the inhibition came to 8.84% (PRVABC59, Concentration 49.5 uM, Number of replicates 2.0, Standard deviation 1.3674946237357393 %); 27.2% (PRVABC59, Concentration 99.01 uM, Number of replicates 2.0, Standard deviation 2.2060968748779715 %); 59.8% (PRVABC59, Concentration 198.0 uM, Number of replicates 2.0, Standard deviation 0.9505739521685185 %).

In turn, `N[C@H]1CC[C@@H](NC(=O)[C@@H](NC(=O)OCc2ccccc2)c2ccc(OCc3ccccc3)cc2)C1` registered an inhibition (PRVABC59, Concentration 49.5 uM, Number of replicates 2.0, Standard deviation 1.7270227515739174 %) of 10.7%; an inhibition (PRVABC59, Concentration 99.01 uM, Number of replicates 2.0, Standard deviation 1.537724733346876 %) of 44.6%; an inhibition (PRVABC59, Concentration 198.0 uM, Number of replicates 2.0, Standard deviation 0.3345151533587208 %) of 79.2%.

In the case of `N[C@@H]1CC[C@H](NC(=O)[C@@H](NC(=O)OCc2ccccc2)c2ccc(OCc3ccccc3)cc2)C1`, the inhibition was determined as 7.24% (PRVABC59, Concentration 49.5 uM, Number of replicates 2.0, Standard deviation 0.3008027321718269 %); 43% (PRVABC59, Concentration 99.01 uM, Number of replicates 2.0, Standard deviation 0.0103741938798655 %); 79.8% (PRVABC59, Concentration 198.0 uM, Number of replicates 2.0, Standard deviation 1.7866649254890776 %).

For the compound `CC(C)(C)OC(=O)Cn1ccnc(N2CC[C@@H](CO)C2)c1=O`, the inhibition (PRVABC59, Concentration 49.5 uM, Number of replicates 2.0, Standard deviation 1.325865675699347 %) was 11.6%; the inhibition (PRVABC59, Concentration 99.01 uM, Number of replicates 2.0, Standard deviation 1.7656333109073532 %) is 22.2%; the inhibition (PRVABC59, Concentration 198.0 uM, Number of replicates 2.0, Standard deviation 1.622873505631253 %) stood at 37.1%.

For `O=C(O)c1cc(Cl)ccc1NS(=O)(=O)c1ccc(Br)cc1`, the inhibition is 7.77% (PRVABC59, Concentration 49.5 uM, Number of replicates 2.0, Standard deviation 0.7950601733582335 %); 14.7% (PRVABC59, Concentration 99.01 uM, Number of replicates 2.0, Standard deviation 0.4216229111618842 %); 24.5% (PRVABC59, Concentration 198.0 uM, Number of replicates 2.0, Standard deviation 0.3312742292956271 %).

In the case of `CCn1ccnc(N2CC[C@H](c3ccc(C#N)cc3)C2)c1=O`, the inhibition is, setting by setting: (PRVABC59, Concentration 49.5 uM, Number of replicates 2.0, Standard deviation 3.318813799365356 %) 8.78%; (PRVABC59, Concentration 99.01 uM, Number of replicates 2.0, Standard deviation 2.601162551030959 %) 17.7%; (PRVABC59, Concentration 198.0 uM, Number of replicates 2.0, Standard deviation 2.251403725502818 %) 31.6%.

Turning to `CCn1ccnc(N2CC[C@H](C3CCOCC3)C2)c1=O`, the inhibition is, setting by setting: (PRVABC59, Concentration 50.0 uM, Number of replicates 2.0, Standard deviation 1.8994947363510455 %) 7.04%; (PRVABC59, Concentration 100.0 uM, Number of replicates 2.0, Standard deviation 0.728011618047951 %) 14.4%; (PRVABC59, Concentration 200.0 uM, Number of replicates 2.0, Standard deviation 0.3716947428915149 %) 27.3%.

The compound `N[C@H]1C[C@H](CNC(=O)[C@@H](NC(=O)OCc2ccccc2)c2ccc(OCc3ccccc3)cc2)C1` showed an inhibition (PRVABC59, Concentration 49.5 uM, Number of replicates 2.0, Standard deviation 3.7963377615811797 %) of 3.96%; an inhibition (PRVABC59, Concentration 99.01 uM, Number of replicates 2.0, Standard deviation 2.5827561793492815 %) of 42.9%; an inhibition (PRVABC59, Concentration 198.0 uM, Number of replicates 2.0, Standard deviation 1.1643103990361166 %) of 82.5%.

In the case of `O=Cc1ccc(N2CCC(C(=O)N3C[C@@H]4C[C@H](C3)c3cccc(=O)n3C4)CC2)cc1`, the inhibition (PRVABC59, Concentration 50.0 uM, Number of replicates 1.0) was 21.2%.

For `CC(C)Oc1cc(COc2cccnc2F)nc(N2CCNCC2)n1`, the inhibition reads like this: (PRVABC59, Concentration 49.5 uM, Number of replicates 2.0, Standard deviation 2.4105168451759336 %) 4.13%; (PRVABC59, Concentration 99.01 uM, Number of replicates 2.0, Standard deviation 2.7698794201931607 %) 16.6%; (PRVABC59, Concentration 198.0 uM, Number of replicates 2.0, Standard deviation 3.834837221821941 %) 38.4%.

What is called inhibition is the percentage by which the read-out fell short of the control.
